Records with an inconclusive call do not appear. The source made the active and inactive calls. Unless noted, the call rests on the fitted dose curve; in most records, active means well fitted curve in the direction sought with a large enough effect; inconclusive means small, poorly fitted or top-dose-only effect, or another doubt; inactive means no such curve, though single readings can be large; an effect the other way counts as inactive or inconclusive.
Legend:
[1] = qHTS for Inhibitors of the vitamin D receptor (VDR): Hit Validation using a Texas Red Assay (AID 602201); further: potency means the concentration at half of the fitted maximal effect
Procedure, shortened: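 Fluorescence polarization (Ex 595/Em 615 nm) of Texas Red (7 nM) with 1.5 uM VDR-LBD and LG19078 (final concentrations). Compounds were incubated for 2 hours at room temperature.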

[2] = target: Vitamin D3 receptor (Homo sapiens) (UniProt P11473); test: qHTS assay for small molecule agonists of vitamin D receptor signaling (AID 588543; calls by dose curve;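 further: 0% = DMSO basal and 100% = reference agonist control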)
Vitamin D3 receptor (Homo sapiens), sequence (P11473 whole entry, looked up): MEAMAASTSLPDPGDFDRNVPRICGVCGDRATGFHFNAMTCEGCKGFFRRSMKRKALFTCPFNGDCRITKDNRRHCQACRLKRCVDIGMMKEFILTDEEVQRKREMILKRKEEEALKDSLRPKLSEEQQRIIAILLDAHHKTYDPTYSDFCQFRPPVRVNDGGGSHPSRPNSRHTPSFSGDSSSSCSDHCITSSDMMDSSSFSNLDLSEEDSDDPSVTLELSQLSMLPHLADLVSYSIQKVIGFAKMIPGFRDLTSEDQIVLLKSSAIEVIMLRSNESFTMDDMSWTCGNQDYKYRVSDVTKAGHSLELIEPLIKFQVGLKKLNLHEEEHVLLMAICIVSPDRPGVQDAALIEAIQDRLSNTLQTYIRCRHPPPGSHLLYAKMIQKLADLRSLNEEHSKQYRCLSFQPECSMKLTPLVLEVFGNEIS
Procedure, shortened: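 Reporter cells (HEK293T, VDR-UAS-bla) were seeded in medium with 2% charcoal-stripped serum and incubated 5 h, then compounds in concentration series were added for 16 h at 37 °C. Stimulation was scaled between DMSO basal and 50 nM 1α,25-dihydroxyvitamin D3.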

[3] = target: Thyroid hormone receptor beta (Homo sapiens) (UniProt P10828); test: qHTS assay for small molecule antagonists of thyroid hormone receptor beta signaling (AID 588547; active means well fitted inhibition curve with a large enough effect in the signal ratio, with a control signal flat, not every such curve was filed as active; the % refers to the signal ratio;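 further: cells stimulated with 0.4 nM T3 agonist during compound exposure; series mostly up to about 77 µM; on the % scale 0 is the no-effect control and ±100 the full control effect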); details: TR-UAS-bla HEK293, beta-lactamase ratio, antagonist mode, 18 h
Thyroid hormone receptor beta (Homo sapiens), sequence (P10828 whole entry, looked up): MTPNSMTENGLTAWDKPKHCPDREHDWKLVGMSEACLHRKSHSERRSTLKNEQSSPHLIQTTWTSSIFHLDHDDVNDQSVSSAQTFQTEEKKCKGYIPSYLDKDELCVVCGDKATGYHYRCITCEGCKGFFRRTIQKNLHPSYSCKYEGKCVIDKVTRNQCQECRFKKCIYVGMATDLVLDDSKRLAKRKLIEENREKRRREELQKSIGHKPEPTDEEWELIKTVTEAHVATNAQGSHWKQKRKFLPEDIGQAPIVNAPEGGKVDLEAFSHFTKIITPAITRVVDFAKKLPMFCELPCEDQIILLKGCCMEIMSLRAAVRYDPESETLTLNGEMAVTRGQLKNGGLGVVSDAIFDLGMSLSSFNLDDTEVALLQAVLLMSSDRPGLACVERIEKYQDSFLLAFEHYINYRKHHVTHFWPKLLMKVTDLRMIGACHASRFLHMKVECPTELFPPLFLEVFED
Procedure, shortened: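 TR-UAS-bla GripTite HEK293 cells in 2% charcoal/dextran FBS medium were preincubated 4 h at 37 C, given compound (0.59 nM to 92 uM) plus 0.4 nM T3 (final) for 18 h, then CCF4 for 2 h at RT; Hill fit gave IC50.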

[4] = qHTS assay for small molecule activators of the p53 signaling pathway (AID 651743; active means well fitted activation curve with a large enough effect in the signal ratio, not every such curve was filed as active; the % refers to the signal ratio; further: series mostly up to about 92 µM; % of control where 0% means no effect); details: HCT-116 p53RE-bla, beta-lactamase FRET ratio, 16 h; activation: stronger effect = higher value
Procedure, shortened: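 Agonist-mode quantitative HTS in HCT-116 cells carrying a p53-response-element beta-lactamase reporter; 16 h compound treatment at 37 C, then FRET substrate loading for 2 h at room temperature and fluorescence read.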

[5] = qHTS assay for small molecule activators of the nuclear factor-kappa B (NF-kB) signaling pathway (AID 651749; active means well fitted activation curve with a large enough effect in the signal ratio; the % refers to the signal ratio; further: series mostly up to about 77 µM; % of control where 0% means no effect); details: NF-kB-bla ME-180 cells, beta-lactamase FRET ratio, 16 h; activation: stronger effect = higher value
Procedure, shortened: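 Human ME-180 cervical cells with an NF-kB-bla construct; compounds added via 23 nL pin transfer, DMSO as vehicle; incubation 16 hr. Reporter activity measured by FRET disruption.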

[6] = qHTS assay for environmental chemicals that activate the Aryl hydrocarbon Receptor (AhR) signaling pathway (AID 651777); details: 1A2-DRE human hepatoma cells, luciferase, 24 h; activation: stronger effect = higher value; further: % of control where 0% means no effect; nearly all actives have a fitted effect of over 15% in size
Procedure, shortened: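 Induction of CYP1A2 transcription through AhR is detected by luciferase in 1A2-DRE hepatoma cells. Compounds or DMSO act for 24 hr at 37 C before a 30 min One-Glo step at room temperature.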

[7] = target: Peroxisome proliferator-activated receptor alpha (Homo sapiens) (UniProt Q07869); test: qHTS assay for small molecule agonists of the peroxisome proliferator-activated receptor alpha (PPARalpha) signaling pathway (AID 651778); details: PathHunter PPARalpha complementation, chemiluminescence, 6 h; max response: stronger effect = higher value; further: % of control where 0% means no effect
Peroxisome proliferator-activated receptor alpha (Homo sapiens), sequence (Q07869 whole entry, looked up): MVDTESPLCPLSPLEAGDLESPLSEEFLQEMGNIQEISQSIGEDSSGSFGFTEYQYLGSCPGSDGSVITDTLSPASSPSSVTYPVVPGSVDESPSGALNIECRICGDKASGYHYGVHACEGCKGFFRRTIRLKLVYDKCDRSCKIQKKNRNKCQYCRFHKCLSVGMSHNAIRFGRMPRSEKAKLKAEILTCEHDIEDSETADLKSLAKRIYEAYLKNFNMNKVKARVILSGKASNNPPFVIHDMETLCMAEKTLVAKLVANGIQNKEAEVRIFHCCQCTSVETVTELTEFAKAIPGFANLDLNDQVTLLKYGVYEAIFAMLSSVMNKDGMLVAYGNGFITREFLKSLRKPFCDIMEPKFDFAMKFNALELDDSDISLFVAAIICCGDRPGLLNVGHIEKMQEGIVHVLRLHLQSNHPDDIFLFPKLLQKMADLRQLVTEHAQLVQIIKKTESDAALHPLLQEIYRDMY
Procedure, shortened: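 Cells plated at 2,000/well and held overnight at 37 C, 5% CO2, then compound added by pin tool for 6 hr; after PathHunter detection reagent and 60 min at room temperature, chemiluminescence from enzyme complementation was read.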

[8] = qHTS assay for small molecule agonists of the antioxidant response element (ARE) signaling pathway measured by Nrf2-dependant transcriptional activity (AID 720636; active means well fitted curve in the direction sought with a large enough effect in the repeat runs; an effect the other way counts as inactive or inconclusive;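 further: HepG2 cells with an ARE-driven luciferase reporter; % of control where 0% means no effect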)
Procedure, shortened: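 We exposed ARE-luc HepG2 cells, seeded in assay medium with 1% dialyzed FBS and allowed 6 hr to adhere, to test compounds overnight (16 hr, 37 C) before measuring luciferase with ONE-Glo.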

[9] = qHTS assay for small molecule agonists of the antioxidant response element (ARE) signaling pathway measured by Nrf2-dependant transcriptional activity - cell viability counter screen (AID 720653; active means well fitted curve in the direction sought with a large enough effect in the repeat runs; an effect the other way counts as inactive or inconclusive; further: on the % scale 0 is the no-effect control and ±100 the full control effect); details: ARE-bla HepG2 viability, CellTiter-Glo ATP luminescence, 16 h; max response: stronger effect = lower value
Procedure, shortened: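 ARE-bla HepG2 cells (2,000/well) rested 5 hrs at 37C/5% CO2, then exposed to compounds in DMSO for 16 hrs. Viability was read in the same wells as intracellular ATP by luminescence, 30 min at room temperature after reagent addition.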

[10] = qHTS assay for cell viability of HEK293 cells (AID 743288); details: ATP luminescence (CellTiter-Glo), 18 h; max response: stronger effect = lower value; further: on the % scale 0 is the no-effect control and ±100 the full control effect; nearly all actives have a fitted effect of over 50% in size
Procedure, shortened: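 Viable-cell counts were inferred from luciferase-based ATP content in HEK293 cells seeded at 2,000/well, pre-incubated ≥5 h, then dosed with DMSO-solubilised compounds for 18 h at 37 C.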

[11] = qHTS assay for cell viability of the p53RE-bla HCT-116 cell line (AID 743292); further: on the % scale 0 is the no-effect control and ±100 the full control effect; nearly all actives have a fitted effect of over 55% in size
Procedure, shortened: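 In this qHTS counter-screen, metabolically competent p53RE-bla HCT-116 cells were counted via their ATP content. Compounds were applied for 16 h at 37 C and luciferase-coupled luminescence was measured.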

[12] = target: Nuclear receptor subfamily 1 group I member 2 (Rattus norvegicus) (UniProt Q9R1A7); test: qHTS assay for small molecule activators of the rat pregnane X receptor (rPXR) signaling pathway (AID 651751; call rule not given here; further: 0% is about no effect); details: rPXR reporter cells, luciferase (One-Glo), 24 h
Nuclear receptor subfamily 1 group I member 2 (Rattus norvegicus), sequence (Q9R1A7 whole entry, looked up): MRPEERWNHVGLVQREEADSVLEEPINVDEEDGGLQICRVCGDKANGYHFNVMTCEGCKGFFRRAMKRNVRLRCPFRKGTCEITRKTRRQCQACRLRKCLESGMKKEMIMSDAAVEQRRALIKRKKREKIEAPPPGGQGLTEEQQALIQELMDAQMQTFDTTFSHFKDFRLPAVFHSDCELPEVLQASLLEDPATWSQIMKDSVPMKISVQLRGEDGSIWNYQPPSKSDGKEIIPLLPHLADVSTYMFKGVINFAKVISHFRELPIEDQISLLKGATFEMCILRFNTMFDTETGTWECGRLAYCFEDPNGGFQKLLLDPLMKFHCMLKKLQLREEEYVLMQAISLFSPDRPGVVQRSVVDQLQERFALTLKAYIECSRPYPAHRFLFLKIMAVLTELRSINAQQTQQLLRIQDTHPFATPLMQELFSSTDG

[13] = target: Peroxisome proliferator-activated receptor gamma (Homo sapiens) (UniProt P37231); test: qHTS assay for small molecule agonists of peroxisome proliferator-activated receptor gamma signaling (AID 588536; active means well fitted curve in the direction sought with a large enough effect in the signal ratio, with a control signal flat, not every such curve was filed as active; the % refers to the signal ratio;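 further: 0% = DMSO basal wells and 100% = rosiglitazone at 2 µM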)
Peroxisome proliferator-activated receptor gamma (Homo sapiens), sequence (P37231 whole entry, looked up): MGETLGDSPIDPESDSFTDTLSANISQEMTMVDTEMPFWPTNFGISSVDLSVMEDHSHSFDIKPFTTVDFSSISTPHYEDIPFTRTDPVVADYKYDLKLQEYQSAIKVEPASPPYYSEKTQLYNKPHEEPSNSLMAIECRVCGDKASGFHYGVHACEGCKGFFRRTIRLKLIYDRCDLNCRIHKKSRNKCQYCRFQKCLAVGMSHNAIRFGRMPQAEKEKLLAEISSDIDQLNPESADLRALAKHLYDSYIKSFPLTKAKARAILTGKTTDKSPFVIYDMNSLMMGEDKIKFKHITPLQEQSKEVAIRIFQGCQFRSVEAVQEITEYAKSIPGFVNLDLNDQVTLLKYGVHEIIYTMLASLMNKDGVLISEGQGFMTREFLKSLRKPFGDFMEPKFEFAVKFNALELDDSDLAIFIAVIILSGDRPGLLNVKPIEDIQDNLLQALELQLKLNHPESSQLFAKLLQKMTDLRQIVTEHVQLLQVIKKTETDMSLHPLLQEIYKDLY
Procedure, shortened: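 Cells were plated and held 6–6.5 h at 37 C, then compounds were added as a titration series. After a further 16 h, CCF4 dye was loaded for 2 h at room temperature and emission at 460/530 nm recorded.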

[14] = target: Peroxisome proliferator-activated receptor gamma (Homo sapiens) (UniProt P37231); test: qHTS assay for small molecule antagonists of peroxisome proliferator-activated receptor gamma signaling (AID 588537; active means well fitted inhibition curve with a large enough effect in the signal ratio, with a control signal flat, not every such curve was filed as active; the % refers to the signal ratio;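 further: reporter cells co-stimulated with 50 nM rosiglitazone agonist during compound treatment; % of control where 0% means no effect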)
Procedure, shortened: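 Compounds are tested as concentration series for inhibition of rosiglitazone-driven (50 nM) reporter expression in GeneBLAzer PPAR-gamma-UAS-bla HEK293 cells. After 16 h at 37 C, CCF4 substrate is added for 2 h at room temperature and blue/green fluorescence is measured.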

[15] = target: Vitamin D3 receptor (Homo sapiens) (UniProt P11473); test: qHTS assay for small molecule antagonists of vitamin D receptor signaling (AID 588541; calls by dose curve;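 further: receptor activated by calcitriol during compound treatment; series mostly up to about 77 µM; on the % scale 0 is the no-effect control and ±100 the full control effect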)
Procedure, shortened: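 VDR-UAS-bla HEK293T cells (2000/well, 2% charcoal-stripped FBS) were treated with titrated compounds plus 1-alpha,25-dihydroxyvitamin D3 (50 nM or 3 nM final) for 16 h at 37 C. CCF4 beta-lactamase fluorescence was read; Hill fits gave IC50.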

[16] = target: Thyroid hormone receptor beta (Homo sapiens) (UniProt P10828); test: qHTS assay for small molecule agonists of thyroid hormone receptor beta signaling (AID 588545; calls by dose curve)
Procedure, shortened: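 Cells (2500/well) were seeded, incubated 4 hrs at 37 C, dosed with a compound series, incubated 18 hrs, loaded with CCF4 dye for 2 hrs at RT, then read for fluorescence. Data were scaled between DMSO (0%) and 10 nM T3 (100%).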

[17] = qHTS assay for small molecule antagonists of retinoid X receptor alpha signaling (AID 588546; active means well fitted inhibition curve with a large enough effect in the signal ratio, with a control signal flat, not every such curve was filed as active; the % refers to the signal ratio;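 further: cells stimulated with 9-cis-retinoic acid as agonist; on the % scale 0 is the no-effect control and ±100 the full control effect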); details: HEK293T RXRa-UAS-bla, beta-lactamase ratio, antagonist mode; measured here: W530 green channel, cytotoxicity proxy
Procedure, shortened: (§1)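 Beta-lactamase reporter inhibition, read as CCF4 fluorescence ratio (ex 405, em 460/530 nm) after 2 h at RT. HEK293T UAS-bla cells, 2500/well, were stimulated with 9-cis-RA at 500 or 100 nM final alongside test compound for 18 h at 37 C.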

[18] = target: Retinoic acid receptor RXR-alpha (Homo sapiens) (UniProt P19793); test: as above; details: HEK293T RXRa-UAS-bla, beta-lactamase ratio, antagonist mode
Retinoic acid receptor RXR-alpha (Homo sapiens), sequence (P19793 whole entry, looked up): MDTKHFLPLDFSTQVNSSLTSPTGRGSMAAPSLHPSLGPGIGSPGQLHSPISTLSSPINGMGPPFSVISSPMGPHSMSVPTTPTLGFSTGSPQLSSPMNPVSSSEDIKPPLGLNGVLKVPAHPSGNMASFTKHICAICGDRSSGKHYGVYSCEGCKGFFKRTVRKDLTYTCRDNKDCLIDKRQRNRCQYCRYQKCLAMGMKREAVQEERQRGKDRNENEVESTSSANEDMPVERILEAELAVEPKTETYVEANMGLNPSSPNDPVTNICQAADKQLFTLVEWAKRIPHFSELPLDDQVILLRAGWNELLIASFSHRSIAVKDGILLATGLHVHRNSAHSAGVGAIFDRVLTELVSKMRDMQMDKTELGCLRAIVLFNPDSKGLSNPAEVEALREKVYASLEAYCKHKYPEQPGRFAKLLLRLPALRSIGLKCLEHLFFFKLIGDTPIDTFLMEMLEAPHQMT
Procedure, shortened: as §1

[19] = qHTS assay for small molecule agonists of the antioxidant response element (ARE) signaling pathway (AID 651741; active means well fitted activation curve with a large enough effect in the signal ratio; the % refers to the signal ratio; further: % of control where 0% means no effect)
Procedure, shortened: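 Reporter: beta-lactamase under ARE, stably in HepG2. Exposure: 16 h, 37 C, compounds delivered in DMSO by pin tool after 5 h cell preincubation. Readout: FRET substrate fluorescence after 2 h at RT.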

[20] = qHTS assay for small molecule activators of the human pregnane X receptor (PXR) signaling pathway (AID 720659; call rule not given here; further: 0% is about no effect)
[21] = target: Cytochrome P450 2C9 (Homo sapiens) (UniProt P11712); test: qHTS Assay for Inhibitors and Substrates of Cytochrome P450 2C9 (AID 883); further: potency means the concentration at half of the fitted maximal effect; nearly all actives have a fitted effect of over 60% in size
Cytochrome P450 2C9 (Homo sapiens), sequence (P11712 whole entry, looked up): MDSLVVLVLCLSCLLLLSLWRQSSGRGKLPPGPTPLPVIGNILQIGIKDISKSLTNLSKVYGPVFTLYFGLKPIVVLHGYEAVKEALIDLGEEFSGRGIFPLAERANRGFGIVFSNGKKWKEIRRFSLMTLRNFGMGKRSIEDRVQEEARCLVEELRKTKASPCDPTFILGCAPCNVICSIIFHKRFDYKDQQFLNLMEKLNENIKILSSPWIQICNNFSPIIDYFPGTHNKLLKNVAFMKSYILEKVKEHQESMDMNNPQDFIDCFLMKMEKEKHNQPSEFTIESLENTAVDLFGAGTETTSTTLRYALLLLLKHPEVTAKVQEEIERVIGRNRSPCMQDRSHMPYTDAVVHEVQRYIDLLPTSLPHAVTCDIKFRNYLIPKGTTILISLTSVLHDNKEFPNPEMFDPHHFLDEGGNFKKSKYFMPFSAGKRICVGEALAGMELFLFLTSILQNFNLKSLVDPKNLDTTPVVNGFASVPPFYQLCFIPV
Procedure, shortened: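 CYP2C9 deoxyluciferin hydroxylation, 37C, 60 min with NADPH regeneration; 10nM enzyme, 100uM Luciferin-H (KM). Glo detection reagent stopped reaction; luminescence normalized to sulphaphenazole (57uM) full inhibition.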

[22] = target: Cytochrome P450 3A4 (Homo sapiens) (UniProt P08684); test: qHTS Assay for Activators of Cytochrome P450 3A4 (AID 885); further: nearly all actives have a fitted effect of over 65% in size
Cytochrome P450 3A4 (Homo sapiens), sequence (P08684 whole entry, looked up): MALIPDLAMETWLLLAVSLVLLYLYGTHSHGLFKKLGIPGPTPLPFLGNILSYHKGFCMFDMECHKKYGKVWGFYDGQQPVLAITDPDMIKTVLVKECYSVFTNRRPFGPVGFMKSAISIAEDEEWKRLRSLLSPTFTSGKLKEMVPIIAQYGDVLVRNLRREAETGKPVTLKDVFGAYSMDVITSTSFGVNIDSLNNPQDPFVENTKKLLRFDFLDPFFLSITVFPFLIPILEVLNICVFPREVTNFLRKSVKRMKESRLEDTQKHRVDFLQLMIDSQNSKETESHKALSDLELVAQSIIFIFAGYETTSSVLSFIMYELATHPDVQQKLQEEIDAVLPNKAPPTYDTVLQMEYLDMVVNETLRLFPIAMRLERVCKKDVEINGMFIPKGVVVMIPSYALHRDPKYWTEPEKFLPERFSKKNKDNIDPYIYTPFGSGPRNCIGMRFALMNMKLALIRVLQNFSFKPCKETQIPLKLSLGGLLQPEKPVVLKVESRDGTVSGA
Procedure, shortened: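 Human CYP3A4 dealkylates Luciferin-PPXE to luciferin, which luciferase detection converts to light. Substrate was at its KM (25uM), buffer 200mM KPO4, reaction 60 min at RT.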

[23] = target: Cytochrome P450 2C19 (Homo sapiens) (UniProt P33261); test: qHTS Assay for Inhibitors and Substrates of Cytochrome P450 2C19 (AID 899); further: potency means the concentration at half of the fitted maximal effect; nearly all actives have a fitted effect of over 60% in size
Cytochrome P450 2C19 (Homo sapiens), sequence (P33261 whole entry, looked up): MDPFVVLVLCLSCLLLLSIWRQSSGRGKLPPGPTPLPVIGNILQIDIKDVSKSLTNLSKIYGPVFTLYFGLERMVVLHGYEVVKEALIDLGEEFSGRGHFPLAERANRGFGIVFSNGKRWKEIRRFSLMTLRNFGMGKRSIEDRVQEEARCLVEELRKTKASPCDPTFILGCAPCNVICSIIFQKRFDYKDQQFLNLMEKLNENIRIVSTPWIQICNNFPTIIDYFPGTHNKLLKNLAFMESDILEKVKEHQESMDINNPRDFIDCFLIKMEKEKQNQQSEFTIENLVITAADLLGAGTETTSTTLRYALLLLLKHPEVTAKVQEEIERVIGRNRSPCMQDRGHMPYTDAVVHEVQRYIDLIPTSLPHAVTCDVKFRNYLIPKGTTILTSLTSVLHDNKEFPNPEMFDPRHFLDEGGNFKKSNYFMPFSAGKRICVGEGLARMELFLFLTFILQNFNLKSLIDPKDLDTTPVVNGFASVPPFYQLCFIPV
Procedure, shortened: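 In 50mM KPO4, the reaction held 5nM enzyme and KM-level (10uM) Luciferin-H EGE; it ran 60 min at 37C after NADPH regeneration and a 10 min compound preincubation. Luminescence values were scaled to 57uM ketoconazole as complete inhibition.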

O=c1[nH]c(/C=C/c2ccc(Cl)cc2Cl)c([N+](=O)[O-])c(=O)[nH]1
inactive: Potency [1]

O=C(Nc1nnc(COc2ccc(Cl)cc2)s1)c1ccco1
inactive: Potency [1]

CN(C)c1ccc(C(c2ccccc2)c2ccc(N(C)C)cc2)cc1
inactive: outcome [2] | activity change % (negative = inhibition) [3] 13.2% | activation [4] -0.413% | activation [5] 5.79% | activation [6] 1.41% | max response [7] -1.55% | Potency [8] | max response [9] -16.8% | max response [10] -22.1% | Potency [11] | max response [12] 5.9%

CCn1c(CSc2nnc(-c3ccncc3)n2CCOC)nc2cc(C(=O)O)ccc21
active: Potency [1] 15.8 µM

O=C(/C=C/c1ccccc1F)c1cccc([N+](=O)[O-])c1
active: Potency [1] 3.16 µM

O=C1Nc2ccccc2/C1=C/C(=O)c1cccs1
active: Potency [1] 28.2 µM

O=C1ON=C(c2ccccc2)/C1=C/c1ccc(O)cc1
inactive: Potency [1]

CCCOC(=O)NCCCN(C)C
inactive: outcome [13] | Potency [14] | Potency [15] | outcome [2] | Potency [16] | max response [18] 1.48% | activity change % (negative = inhibition) [3] 1.87% | Potency [19] | activation [4] -1.96% | max response [7] -0.73% | Potency [8] | max response [9] -5.96% | max response [10] -0.93% | Potency [11] | max response [12] 8.36% | outcome [20]
-8.13%: max response [17]

Cc1ccc(NC(=O)C2=C(c3ccccc3)S(=O)(=O)CCS2(=O)=O)cc1
active: Potency [1] 10 µM

COC(=O)[C@@]1(Cc2ccc(OC)cc2)[C@H]2c3cc(C(=O)N4CCCC4)n(CCCNc4ncc(C(F)(F)F)cc4Cl)c3C[C@H]2CN1C(=O)c1ccccc1
active: Potency [21] 7.94 µM | Potency [23] 3.16 µM
inactive: Potency [22]
